{"source": "PubChem BioAssay (NCI)", "note": "About 83,000 compounds went through this panel and 20% of them were active in at least one assay; those are over-represented in the sample as a whole.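 Each cell line was grown in a 96-well plate and treated with one concentration of compound for 48 hours. Values below 10 were considered active.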 Values without a mark were called inactive. Activity calls are given as the source filed them.", "data": [{"system": "SN12C renal", "assay": "NCI-60 one-dose screen, 48 h (100 = growth as untreated, 0 = no growth, -100 = all killed)", "conditions": "10 µM unless noted", "values": [{"smiles": "NC(=O)N1CCOCC1", "growth": "109%"}, {"smiles": "N#Cc1ccc(OC(=O)Nc2c(Cl)cc(Cl)cc2Cl)cc1", "growth": "98.2%"}, {"smiles": "CCOC(=O)/C(C)=C\\c1ccc(OC)c(OC)c1", "growth": "104%"}, {"smiles": "O=S(Cc1ccccc1)/C(=C/NC(=S)Nc1ccccc1)c1ccccc1", "note": "(configuration not stated)", "growth": "109%"}, {"smiles": "C/C(=N\\O)c1ccccn1", "growth": "91.4%"}, {"smiles": "CC(C)NC(=O)OCc1c(COC(=O)NC(C)C)c(-c2ccc(Cl)cc2)n2c1CCC2", "growth": "38.2%"}, {"smiles": "CC(=O)NNC(=S)/N=C\\C(C(=O)c1ccccc1)=C(/O)c1ccccc1", "growth": "107%"}, {"smiles": "C=CCS(C)(=O)=O", "growth": "98.1%"}, {"smiles": "O=C(NCc1ccccc1)c1cccc([N+](=O)[O-])c1", "growth": "104%"}, {"smiles": "c1ccc(-c2ccc3ccccc3c2)cc1", "growth": "96.1%"}, {"smiles": "Cc1ccccc1NC(=O)Oc1ccc(Cl)cc1C(=O)c1ccccc1", "growth": "88.2%"}, {"smiles": "CCC(C)c1c(N)n(S(=O)(=O)c2ccc(C)cc2)oc1=O", "note": "(configuration not stated)", "growth": "106%"}, {"smiles": "O=Cc1c(O)c2ccccc2[nH]c1=O", "growth": "92.3%"}, {"smiles": "COC(=O)c1ccccc1C(=O)c1c(C)cc(C)cc1C", "growth": "99.9%"}, {"smiles": "N=C(N)c1nn(C2OC(CO)C(O)C2O)c2nc[nH]c(=O)c12", "note": "(configuration not stated)", "growth": "6.98% (active)"}, {"smiles": "COc1cccc(C(=O)O)c1OC", "growth": "96.6%"}, {"smiles": "O=C(O)c1cc(I)ccc1O", "growth": "95.3%"}, {"smiles": "CC(=O)NNC(=S)N/C=C/c1c(C)ccc([N+](=O)[O-])c1[N+](=O)[O-]", "growth": "96.2%"}, {"smiles": "NNc1ncnc2c1ncn2C1OC(CO)C(O)C1O", "note": "(configuration not stated)", "growth": "27.7%"}, {"smiles": "C=CCNC(=S)N/C=C(/C(=O)c1ccccc1)c1ccccc1", "growth": "93.6%"}, {"smiles": "Cc1ccc(C2CCCCC2)cc1Br", "growth": "101%"}, {"smiles": "OCCc1ccc(Cl)cc1", "growth": "94.9%"}, {"smiles": "C/C(O)=C(/C=N/C(=S)Nc1ccccc1)C(=O)Nc1ccccc1C", "growth": "94.8%"}, {"smiles": "CC1(C)OC(=O)CC1=O", "growth": "105%"}, {"smiles": "CN(C)CCOC(=O)Nc1ccc(Cc2ccc(NC(=O)OCCN(C)C)cc2)cc1", "growth": "97.5% [100 µM]"}, {"smiles": "O=c1nc(Nc2cccc(Cl)c2)oc2cc(Cl)oc(=O)c12", "growth": "86.1%"}, {"smiles": "OCCNc1ccccc1", "growth": "108%"}, {"smiles": "O=C(Oc1ccccc1Cl)c1ccc(Cl)cc1Cl", "growth": "98.3%"}, {"smiles": "COc1cc(OC)c2cc(C(=O)c3ccc(C#N)cc3)c(=O)oc2c1", "growth": "81.6%"}, {"smiles": "CC(C)C1CCC(C)C(O)C1", "note": "(configuration not stated)", "growth": "96.3%"}, {"smiles": "O=C(NC1CCCCC1)c1ccc(Cl)cc1", "growth": "103%"}, {"smiles": "O=C1C=Cc2ccccc2/C1=C/c1[nH]c(=O)[nH]c1O", "growth": "60.6%"}, {"smiles": "NC(CO)(CO)c1ccccc1", "growth": "108%"}, {"smiles": "Nc1cc(N)ncn1", "growth": "97.1%"}, {"smiles": "S=C(Sc1ccc(Cl)cc1)Sc1ccc(Cl)cc1", "growth": "-47.6% (active)"}, {"smiles": "CCOc1ccc(C(=O)O)cc1", "growth": "113%"}, {"smiles": "COc1cccc(C(=O)NNC(=O)c2cccc3ccccc23)c1", "growth": "108%"}]}]}
